A short description of assay [1]: A549 cell viability effects, profiling panel, calcein-AM fluorescence, 48 h, basal (AID 1162). The settings on record: higher = more signal.
Assay [2] can be described thus: adipocyte viability effects, profiling panel, cell-based, 3T3-L1 adipocytes, calcein-AM fluorescence, 48 h, basal (AID 1163). Conditions: 3T3-L1 adipocytes viability, higher = more signal.
Assay [3] is described as follows: HepG2 cell viability effects, profiling panel, calcein-AM fluorescence, 48 h, basal (AID 1164). The settings on record: higher = more signal.
Assay [4] can be described thus: MM1S cell viability effects, profiling panel, calcein-AM fluorescence, 48 h, basal (AID 1165).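 Also: viability of MM1S multiple myeloma cells under basal unstimulated conditions.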 Conditions: higher = more signal.
Assay [5] is described as follows: basal RPMI8226 viability, no added stimulus, profiling panel, cell-based, calcein-AM fluorescence, 48 h, PK04 Diversity Set (AID 1166).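 Also: cells grown under basal conditions without added stimulus.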 Conditions: RPMI8226 myeloma viability, higher = more signal.
Assay [6] in a line: basal HepG2 mitochondrial membrane potential changes, profiling panel, cell-based, JC-1 fluorescence, 24 h, 100 nL compound (AID 1167). Conditions: higher = more signal.
The nature of assay [7]: basal 3T3-L1 adipocyte mitochondrial potential changes, profiling panel, cell-based, JC-1 fluorescence, 3T3-L1 adipocytes, 24 h, 100 nL compound (AID 1168). The settings on record: JC-1 mitochondrial fluorescence, higher = more signal, called active from +8 up or from −8 down.
Assay [8] is described as follows: basal RPMI8226 mitochondrial membrane potential changes, profiling panel, cell-based, JC-1 fluorescence, 24 h, 100 nL compound (AID 1169). Conditions: RPMI8226 myeloma, JC-1 mitochondrial potential fluorescence, higher = more signal.
Assay [9] can be described thus: basal MM1S mitochondrial membrane potential changes, profiling panel, cell-based, JC-1 fluorescence, 24 h, 100 nL compound (AID 1170). Conditions: higher = more signal.
Assay [10] can be described thus: A549 lung cancer cell viability effects, profiling panel, resazurin fluorescence, 24 h, PK04 Diversity Set (AID 1171). The settings on record: higher = more signal, called active from +8 up or from −8 down. (In general: Alamar Blue is a resazurin reagent that responds to reducing activity.)

Activity calls are given as the source filed them.
Also: test concentration not given here.

`O=C(O)C1N=C(c2ccc(OCCCO)cc2)N(c2ccccc2)O1` (stereo not given): the z-score was -0.906 in assay [1]; 0.135 in assay [2]; -0.0572 in assay [3]; 0.569 in assay [4]; -0.547 in [5]; -0.142 in [6]. For the same compound, the z-score in assay [7] is 0.663 (inactive); in [8], -1.22; in assay [9] it was -0.228; in [10], 0.417 (inactive).

On to `CC(C)CN1C(=O)[C@@]2(c3ccc([N+](=O)[O-])cc3)CC(=O)N(C3CCCCC3)[C@@H]2c2ccc(CO)cc21`, for which the z-score in assay [1] was -0.651; in [2], 0.16; in assay [3], -0.403; in assay [4], 0.246; in [5], 0.0529; in assay [6], 0.0665. The z-score was -0.339 (inactive) in [7], 0.603 in [8], -0.214 in assay [9] and -0.881 (inactive) in assay [10].

Take `COCCCNC(=O)[C@@]1(Sc2ccc(C)cc2)CC(=O)N(Cc2ccccc2Cl)[C@@H]1c1ccc(CO)cc1`: the z-score in assay [1] was 0.102; in [2], 0.381; in assay [3], -0.646; in assay [4] it was 0.661; in assay [5] it was -0.218; in assay [6], -0.627. For the same compound, the z-score in assay [7] was -0.554 (inactive); in assay [8] it was 0.118; in assay [9] it was -2.29; in [10] it was 1.76 (inactive).

Regarding `Cc1ccc(S[C@]2(C(=O)O)CC(=O)N(C(C)C)[C@@H]2c2ccc(CO)cc2)cc1`, the z-score in assay [1] is 0.716; in assay [2] it was 1.07; in assay [3], 1.19; in [4] it was 0.266; in assay [5] it was 0.535; in assay [6] it was 1.36. Further, the z-score in assay [7] was -0.285 (inactive); in assay [8], 0.00862; in [9], -0.317; in [10] it was -0.831 (inactive).

For the compound `CC(C)(C)OC(=O)CC[C@]1(C(N)=O)N=C(c2ccc(OCCCO)cc2)O[C@H]1c1ccccc1`, the z-score was -0.73 in assay [1]; 0.13 in [2]; -0.61 in assay [3]; -0.415 in assay [4]; 0.37 in assay [5]; -1.26 in [6]. Moreover, the z-score in assay [7] was -0.709 (inactive); in assay [8], 0.816; in assay [9], 0.335; in assay [10] it was -0.164 (inactive).

`C#CCOc1ccc(C[C@@H](C(=O)OC)N(CC#C)[C@@H](/C=C/C2CC2)[C@H](O)Cc2ccccc2)cc1`: the z-score in assay [1] was -1.05; in [2], -0.303; in assay [3], -2.42; in assay [4] it was -2.3; in assay [5], -2.19; in [6] it was -1.15. Moreover, the z-score in assay [7] was -0.00867 (inactive); in assay [8], -0.79; in assay [9] it was -0.524; in assay [10], 0.313 (inactive).

On to `COc1cc(CO)cc(I)c1O[C@H]1C=C(C(=O)NCCO)C[C@@H](N(C(=O)c2cc3ccccc3oc2=O)C2CCCCCC2)[C@@H]1O`, for which the z-score is 0.062 in [1]; 1.54 in [2]; 1.11 in assay [3]; 0.443 in assay [4]; -0.704 in assay [5]; -1.63 in assay [6]. Further, the z-score in assay [7] was -1.51 (inactive); in assay [8], -0.27; in assay [9] it was -1.21; in assay [10] it was 0.0258 (inactive).

`COC(=O)c1c(CC[C@@H](CO)NC(=O)NCCc2c[nH]c3ccccc23)oc(C(=O)Cc2ccccc2)c1C(=O)OC`: the z-score in [1] is -0.22; in assay [2], 1.12; in [3], -0.496; in assay [4] it was 0.49; in assay [5], 0.459; in assay [6] it was -1.27. Also, the z-score in assay [7] is -0.484 (inactive); in assay [8] it was 0.636; in assay [9] it was 0.0389; in assay [10], 0.926 (inactive).

`CN1C(=O)C2C=CC(C(O)c3ccc(F)cc3)N(N(c3ccccc3)c3ccccc3)C2C1=O` (stereo not given): the z-score in assay [1] is -0.631; in [2], -2.01; in assay [3], 0.153; in assay [4], 0.0431; in [5], -0.462; in assay [6] it was -1.03. Besides, the z-score in assay [7] is -0.802 (inactive); in assay [8] it was 0.399; in assay [9], -1.03; in assay [10] it was -0.867 (inactive).

As for `C#CCN1[C@@H](Cc2ccc(O)cc2)C(=O)O[C@H](Cc2ccccc2)[C@@H]1/C=C/C1CC1`, the z-score in assay [1] was -2.82; in assay [2], -0.145; in [3], -3.44; in assay [4], -3.22; in [5] it was -3.96; in assay [6] it was -3.57. The z-score in assay [7] is -0.0548 (inactive); in [8], -1.23; in assay [9], -0.744; in assay [10] it was -1.01 (inactive).

On to `C=CC[C@]1(C(=O)NCc2ccccc2)N=C(c2ccc(OCCCO)cc2)O[C@H]1c1ccccc1CN=[N+]=[N-]`, for which the z-score in [1] was -0.774; in assay [2], 0.0129; in [3] it was 0.22; in [4], -1.28; in [5] it was -1.81; in [6], 0.24. In addition, the z-score in assay [7] is -0.889 (inactive); in [8], -0.787; in assay [9], 0.407; in assay [10], 0.668 (inactive).

In the case of `CCCC[C@@H]1C[C@H]1[C@@H](NC(=O)c1cccnc1)c1ccc(Cl)cc1`, the z-score in [1] was -1.01; in [2] it was -1.38; in assay [3], -0.114; in assay [4] it was -2.05; in assay [5], -3.56; in assay [6], 1.06. The z-score in [7] is -0.307 (inactive); in assay [8], -0.249; in assay [9], -1.62; in assay [10], 1.56 (inactive).

Consider `CC(C)[Si](C#C[Si](C(C)C)(C(C)C)C(C)C)(O[C@H](C)c1cn(Cc2ccccc2)nn1)C(C)C`, for which the z-score in [1] was 1.25; in [2], -0.425; in assay [3] it was 0.592; in [4], 0.636; in assay [5] it was -1.67; in assay [6] it was 1.92. Further, the z-score is -0.367 (inactive) in assay [7], 0.0518 in [8], -0.542 in assay [9] and 0.236 (inactive) in [10].

These data come from PubChem BioAssay.
